Measured values taken from PubChem BioAssay AID1159580 (chemical genetic matrix, 2015).
Out of some 5,500 compounds screened, about 2,000 (36%) were called active. Roughly 18% stayed inconclusive and do not appear here. Cut-off read from the data, not from the text of the source: active = normalized growth mostly below about 0.91 (no sharp cut-off); inconclusive = no clear call, values can overlap the other calls; inactive = mostly above about 0.92. The list shows a part of the results.

Assay: chemical genetic growth profiling, strain panel (AID 1159580);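 note: tested at 20 µM; growth read once vehicle control cultures reached saturation at 30 °C; 1 = growth at the plate median or of vehicle wells; lower values mean less growth of the strain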
Settings: growth OD

Measured: normalized growth

Cc1cc(=O)[nH]c(=S)[nH]1
inactive: S. cerevisiae deletion strains, locus YJR075W, strain HOC1, stronger effect = lower value 1.02 | S. cerevisiae deletion strains, locus YKL009W, strain mrt4, stronger effect = lower value 0.999 | S. cerevisiae deletion strains, locus YKL068W, stronger effect = lower value 1 | S. cerevisiae deletion strains, locus YKL085W, strain MDH1 (second series), stronger effect = lower value 0.977 | S. cerevisiae deletion strains, locus YKL085W, strain MDH1, stronger effect = lower value 0.977 | S. cerevisiae deletion strains, locus YKL160W, strain elf1, stronger effect = lower value 0.974 | S. cerevisiae deletion strains, locus YKL190W, strain CNB1, stronger effect = lower value 1 | S. cerevisiae deletion strains, locus YKR001C, strain vps1, stronger effect = lower value 1.01 | S. cerevisiae deletion strains, locus YKR026C, strain gcn3, stronger effect = lower value 0.992 | S. cerevisiae deletion strains, locus YKR091W, strain srl3, stronger effect = lower value 0.967 | S. cerevisiae deletion strains, locus YLL001W, strain dnm1, stronger effect = lower value 1.01 | S. cerevisiae deletion strains, locus YLL026W, stronger effect = lower value 0.979 | S. cerevisiae deletion strains, locus YLL041C, strain sdh2, stronger effect = lower value 0.978 | S. cerevisiae deletion strains, locus YLR027C, strain aat2, stronger effect = lower value 0.973 | S. cerevisiae deletion strains, locus YLR039C, strain RIC1, stronger effect = lower value 1.03 | S. cerevisiae deletion strains, locus YLR058C, strain SHM2, stronger effect = lower value 1.01 | S. cerevisiae deletion strains, locus YLR102C, strain apc9, stronger effect = lower value 1 | S. cerevisiae deletion strains, locus YLR113W, strain HOG1, stronger effect = lower value 1.03 | S. cerevisiae deletion strains, locus YLR221C, strain rsa3, stronger effect = lower value 0.973 | S. cerevisiae deletion strains, locus YLR258W, strain gsy2, stronger effect = lower value 0.98 | S. cerevisiae deletion strains, locus YLR262C, strain YPT6 (second series), stronger effect = lower value 0.981 | S. cerevisiae deletion strains, locus YLR262C, strain YPT6, stronger effect = lower value 1.07 | S. cerevisiae deletion strains, locus YLR268W, strain sec22, stronger effect = lower value 1.08 | S. cerevisiae deletion strains, locus YLR320W, strain mms22, stronger effect = lower value 0.956 | S. cerevisiae deletion strains, locus YLR330W, strain CHS5, stronger effect = lower value 1.01 | S. cerevisiae deletion strains, locus YLR342W, strain FKS1 (second series), stronger effect = lower value 1 | S. cerevisiae deletion strains, locus YLR342W, strain FKS1, stronger effect = lower value 0.985 | S. cerevisiae deletion strains, locus YLR357W, strain rsc2, stronger effect = lower value 0.944 | S. cerevisiae deletion strains, locus YLR370C, strain arc18, stronger effect = lower value 0.973 | S. cerevisiae deletion strains, locus YLR371W, strain rom2, stronger effect = lower value 1.02 | S. cerevisiae deletion strains, locus YLR384C, strain iki3, stronger effect = lower value 0.989 | S. cerevisiae deletion strains, locus YLR418C, strain cdc73, stronger effect = lower value 1.02 | S. cerevisiae deletion strains, locus YML016C, strain PPZ1, stronger effect = lower value 1.01 | S. cerevisiae deletion strains, locus YML032C, strain rad52, stronger effect = lower value 1.04 | S. cerevisiae deletion strains, locus YML120C, strain ndi1, stronger effect = lower value 0.972 | S. cerevisiae deletion strains, locus YML124C, strain tub3, stronger effect = lower value 1 | S. cerevisiae deletion strains, locus YMR058W, strain fet3, stronger effect = lower value 0.976 | S. cerevisiae deletion strains, locus YMR078C, strain ctf18, stronger effect = lower value 1.01 | S. cerevisiae deletion strains, locus YMR125W, strain sto1, stronger effect = lower value 0.933 | S. cerevisiae deletion strains, locus YMR129W, stronger effect = lower value 0.969 | S. cerevisiae deletion strains, locus YMR205C, strain PFK2, stronger effect = lower value 0.976 | S. cerevisiae deletion strains, locus YMR223W, strain ubp8, stronger effect = lower value 0.989 | S. cerevisiae deletion strains, locus YMR231W, strain pep5, stronger effect = lower value 1 | S. cerevisiae deletion strains, locus YMR263W, strain SAP30, stronger effect = lower value 1.03 | S. cerevisiae deletion strains, locus YMR307W, strain GAS1, stronger effect = lower value 1.05 | S. cerevisiae deletion strains, locus YNL067W, strain RPL9B, stronger effect = lower value 1.02 | S. cerevisiae deletion strains, locus YNL071W, strain lat1, stronger effect = lower value 0.963 | S. cerevisiae deletion strains, locus YNL128W, strain TEP1, stronger effect = lower value 1 | S. cerevisiae deletion strains, locus YNL153C, strain GIM3, stronger effect = lower value 1.03 | S. cerevisiae deletion strains, locus YNL183C, strain NPR1, stronger effect = lower value 0.977 | S. cerevisiae deletion strains, locus YNL209W, strain ssb2, stronger effect = lower value 0.973 | S. cerevisiae deletion strains, locus YNL233W, strain BNI4, stronger effect = lower value 1.02 | S. cerevisiae deletion strains, locus YNL250W, strain rad50, stronger effect = lower value 1.01 | S. cerevisiae deletion strains, locus YNL271C, strain bni1, stronger effect = lower value 1.01 | S. cerevisiae deletion strains, locus YNL298W, strain CLA4, stronger effect = lower value 1.01 | S. cerevisiae deletion strains, locus YNL307C, strain MCK1, stronger effect = lower value 1.01 | S. cerevisiae deletion strains, locus YNL322C, strain KRE1 (second series), stronger effect = lower value 0.969 | S. cerevisiae deletion strains, locus YNL322C, strain KRE1, stronger effect = lower value 1 | S. cerevisiae deletion strains, locus YNR049C, strain mso1, stronger effect = lower value 0.978 | S. cerevisiae deletion strains, locus YNR052C, strain pop2, stronger effect = lower value 1.01 | S. cerevisiae deletion strains, locus YOL006C, strain TOP1, stronger effect = lower value 1.08 | S. cerevisiae deletion strains, locus YOL012C, strain htz1 1.27 | S. cerevisiae deletion strains, locus YOL147C, strain pex11, stronger effect = lower value 1 | S. cerevisiae deletion strains, locus YOR001W, strain rrp6, stronger effect = lower value 0.975 | S. cerevisiae deletion strains, locus YOR061W, strain CKA2, stronger effect = lower value 1.01 | S. cerevisiae deletion strains, locus YOR069W, strain VPS5, stronger effect = lower value 1.01 | S. cerevisiae deletion strains, locus YOR070C, strain gyp1, stronger effect = lower value 0.987 | S. cerevisiae deletion strains, locus YOR080W, strain dia2, stronger effect = lower value 0.965 | S. cerevisiae deletion strains, locus YOR083W, strain WHI5, stronger effect = lower value 0.964 | S. cerevisiae deletion strains, locus YOR106W, strain vam3, stronger effect = lower value 0.999 | S. cerevisiae deletion strains, locus YOR136W, strain idh2, stronger effect = lower value 1 | S. cerevisiae deletion strains, locus YOR144C, strain elg1, stronger effect = lower value 1 | S. cerevisiae deletion strains, locus YOR184W, strain ser1, stronger effect = lower value 1.01 | S. cerevisiae deletion strains, locus YOR231W, strain MKK1, stronger effect = lower value 1.03 | S. cerevisiae deletion strains, locus YOR265W, strain rbl2, stronger effect = lower value 0.98 | S. cerevisiae deletion strains, locus YOR270C, strain vph1, stronger effect = lower value 0.976 | S. cerevisiae deletion strains, locus YOR290C, strain snf2, stronger effect = lower value 0.94 | S. cerevisiae deletion strains, locus YOR316C, strain cot1, stronger effect = lower value 1.01 | S. cerevisiae deletion strains, locus YPL051W, strain arl3, stronger effect = lower value 0.982 | S. cerevisiae deletion strains, locus YPL055C, strain LGE1, stronger effect = lower value 1 | S. cerevisiae deletion strains, locus YPL078C, strain atp4, stronger effect = lower value 0.973 | S. cerevisiae deletion strains, locus YPL106C, strain sse1, stronger effect = lower value 0.919 | S. cerevisiae deletion strains, locus YPL240C, strain hsp82, stronger effect = lower value 0.958 | S. cerevisiae deletion strains, locus YPL241C, strain CIN2, stronger effect = lower value 1.01 | S. cerevisiae deletion strains, locus YPL256C, strain CLN2, stronger effect = lower value 1.12 | S. cerevisiae deletion strains, locus YPR119W, strain clb2, stronger effect = lower value 1 | S. cerevisiae deletion strains, locus YPR141C, strain kar3, stronger effect = lower value 1 | S. cerevisiae deletion strains, locus YPR163C, strain tif3, stronger effect = lower value 1.01 | S. cerevisiae deletion strains, locus YPR167C, strain met16, stronger effect = lower value 1.01 | S. cerevisiae deletion strains, strain wtn01, stronger effect = lower value 1.03 | S. cerevisiae strains, strain wild type, stronger effect = lower value 1.01
active: S. cerevisiae deletion strains, locus YNL248C, strain rpa49, stronger effect = lower value 0.872
